# Screening data: PubChem, National Center for Advancing Translational Sciences (NCATS)
# Sampled rows, rich in hits. Any-hit rate of the full collection: about 7.1%.
# SW480 rereplic: induces DNA re-replication in SW480 colon adenocarcinoma cells | AID 624297 | SW480 DNA re-replication, Hoechst DNA content imaging, 48 h | Potency, µM (highest dose often 46.1 µM), for inactives: at the top dose re-replication activation, actives largely listed as activators | 1.8% of 340,000 active; note: potency is the fitted concentration of half-maximal effect; % of control where 0% means no effect; nearly all actives have a fitted effect of over 55% in size
#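 First, 250 cells per well were seeded. Next, compound or vehicle (23 nL) was pinned in, plates sat 48 hr at 37 C. Finally Hoechst was added for 40 min before fluorescence scanning.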
# PINK1 expr mod: PINK1 expression modulation; PINK1 immunofluorescence, high-content cytometry, 24 h; AID 624263; Potency, µM (series often up to 76.6 µM), without a hit: at the highest dose activation (PINK1 increase), usual class: activators; 0.2% of 410,000 active; active = well fitted activation curve with a large enough effect; inconclusive = small, poorly fitted or top-dose-only effect; cell line not stated here; note: potency is the fitted concentration of half-maximal effect; % of control where 0% means no effect; nearly all actives have a fitted effect of over 65% in size
#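 Readout is PINK1 immunofluorescence, quantified alongside mitochondrial, cell and nuclear markers by laser-scanning microplate cytometry. Cells from a stable line were exposed to compound titrations (5 concentrations) for 24 hours, with CCCP controls.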
# IL1B secr inh: inhibitors of inflammasome signaling (IL-1 beta secretion) | activity change, % at 57.5 µM | THP-1 LPS/ATP IL-1B secretion, AlphaLISA, 16 h; stronger effect = lower value | 4.7% of 360,000 active; in the data active = activity change below about -50%; inconclusive = mostly about -30% to -49%; note: % is set by controls: 0 for no effect and ±100 for the full control effect
#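 THP-1 cells pretreated 1 hr with compounds (up to 57.5 uM final), then stimulated with LPS (250 ng/mL final) plus ATP (1.25 mM final); secreted IL-1B measured by AlphaLISA after 16 hr, decreased signal indicating inhibition.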
# S2 tox: reduces viability in counter-screen for ATXN expression inhibitors. Potency, µM (titrated, usually from 56.7 µM), hits mostly cytotoxic. S2 cells (HEK-293 line with an ATXN2-luciferase reporter) viability, CellTiter-Fluor protease fluorescence, 24 h. 0.49% of 400,000 active. AID 651635; note: potency is the fitted concentration of half-maximal effect; nearly all actives have a fitted effect of over 40% in size
# ATXN2 expr inh: inhibitors of ATXN2 expression | HEK-293 ATXN2-luciferase reporter, luminescence, 24 h | Potency, µM (doses to about 57 µM), inactives show at the highest dose activity change, negative = inhibition, usual class: inhibitors | 0.72% of 360,000 active | AID 1745845; note: potency is the fitted concentration of half-maximal effect; % is set by controls: 0 for no effect and ±100 for the full control effect; nearly all actives have a fitted effect of over 55% in size
#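 ATXN2-luciferase reporter cells (luciferase flanked by upstream and downstream ATXN2 gene portions) were treated 24 h at 37 °C with compounds at up to 57 uM. SteadyGlo luminescence gave expression; GF-AFC fluorescence gave viability.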
# MCF10A rereplic: DNA re-replication induction in MCF 10a cells; MCF 10A DNA re-replication, Hoechst nuclear intensity, 48 h; Potency, µM (titrated, usually from 46.1 µM), for the others: at the top dose activity, positive = re-replication, most hits filed as activators; 2.9% of 350,000 active; AID 624296; note: potency is the fitted concentration of half-maximal effect; % of control where 0% means no effect; nearly all actives have a fitted effect of over 50% in size
# * hit, by the source's call; i = inactive; ? = inconclusive; . = not tested or not shown; ! = a repeat was not active; [ ] = remark or other dose. Unless noted, calls come from the whole dose curve; as a rule, active = well fitted curve in the direction sought with a large enough effect; inconclusive = small, poorly fitted or top-dose-only effect, or another doubt; inactive = no such curve, though single readings can be large; an effect the other way counts as inactive or inconclusive.
SMILES,SW480 rereplic,PINK1 expr mod,IL1B secr inh,S2 tox,ATXN2 expr inh,MCF10A rereplic
CCc1ccc(C(c2c(C)nn(-c3ccccc3)c2N)c2c(C)nn(-c3ccccc3)c2N)cc1,6.3%,9.7%,-67.1*,?,-7.0%,?
Nc1ccccc1SC(CC(=O)c1ccccc1)c1cccc([N+](=O)[O-])c1 (centres undefined),.,-2.3%,-103.5*,.,.,.
O=C(Nc1ccc(F)cc1)c1nn(-c2ccccc2)c(=O)cc1Cl,?,-0.9%,-144.9*,?,?,?
O=C(Nc1nccs1)C(Br)C(Br)c1ccccc1 (centres undefined),?,9.4%,-86.3*,?,-10.3%,?
Cc1ccc(-c2nnc(N3CCN(S(C)(=O)=O)CC3)c3ccccc23)cc1,3.4%,-1.5%,-58.8*,i,-22.6%,-0.9%
CC(CC(=O)NCc1ccc(Cl)cc1Cl)CC1=NS(=O)(=O)c2ccccc2N1 (centres undefined),.,0.4%,.,i,-1.8%,.
COc1cc(C)c(CN2CCC3(CCC(CNC(=O)c4ccnn4C)O3)CC2)cc1C (centres undefined),.,0.2%,.,i,.,.
CSc1nc(N)nc(SCC(=O)Nc2ccc(Cl)cc2)c1C#N,-4.4%,5.8%[38.3 µM],-77.7*,i,1.1%,0.5%
CCOC(=O)c1c(NC(=O)c2cccnc2)sc(C)c1C,1.4%,-3.0%[38.3 µM],-54.1*,i,-8.2%,4.9%
Cc1cc(Nc2nc(N[C@@H](C)c3ccc(F)cc3)c(C#N)cc2F)n[nH]1,.,.,.,.,24.3µM*,.
O=C(N/N=C\c1ccc(COc2ccc([N+](=O)[O-])cc2)o1)c1ccc(Cl)cc1,-2.9%,-0.9%,-60.0*,i,-25.2%,26.5%
COCCNc1nc(-c2cc(F)ccc2C)c2sc(-c3ccccc3)cc2n1,.,?,-81.9*,i,-15.1%,.
Cc1nn(-c2ccccc2)c(-n2cccc2)c1C(=O)NCCc1ccc(Cl)cc1,.,1.1%,.,i,-15.2%,.
OC[C@H]1O[C@@H](Oc2cc(O)cc(C=Cc3ccc(O)cc3)c2)[C@H](O)[C@@H](O)[C@H]1O,.,.,.,.,15.4%,.
COc1ccc(S(=O)(=O)N2CCOC23CCN(S(C)(=O)=O)CC3)cc1,5.17µM*,-0.1%,20.3,i,2.9%,14.0%
CC(=O)c1ccc(Nc2nc3ccccc3nc2NS(=O)(=O)c2cccs2)cc1,-5.6%,39.8µM*,-0.7,i,.,14.6µM*
Cc1c(C(=O)NCC2(N3CCOCC3)CCCCC2)cnn1-c1nccc(-c2ccccc2F)n1,.,0.0%,.,i,.,.
CC(=O)NC1=NN(C(C)=O)C(C)(c2cccs2)S1 (centres undefined),11.6µM*,2.8%,15.4,i,?,1.3µM*
CC(C)Oc1ccc(CNC(=O)C2=Cc3ccccc3OC2)cc1,.,-0.1%,.,i,12.3%,.
Cc1nc2ccccc2n1CCc1nc2c3ccccc3nc(SCc3ccccc3F)n2n1,.,4.4%,.,i,-4.0%,.
COc1ccc(C(=O)NC(=S)Nc2ccc(CN3CCOCC3)cc2)cc1Cl,-4.3%,0.0%,-10.5,?,.,0.5%
O=C(O)CSc1ncnc2scc(-c3ccccc3)c12,-2.5%,-1.2%,6.6,i,-12.2%,1.1%
Cc1onc(-c2ccccc2)c1C(=O)N/N=C/c1c[nH]c2ccccc12,-47.2%,3.5%,-71.9*,i,?,?
Cc1ccc(-c2ccnc(-n3ncc(C(=O)NCCN4CCOCC4)c3C3CC3)n2)o1,.,1.0%,.,i,.,.
CC1(C)CC(N2CCN(Cc3ccccc3)CC2)=CC(=[N+]2CCCCC2)C1,-37.7%,?,-51.5*,i,?,-31.1%
SMILES,SW480 rereplic,PINK1 expr mod,IL1B secr inh,S2 tox,ATXN2 expr inh,MCF10A rereplic
Cc1nn(Cc2ccccc2Cl)c(Cl)c1/C=C/C(=O)OCC(=O)NC(N)=O,3.9%,1.8%,-2.8,i,-4.7%,4.2%
COCCCNC(=O)c1c(N)n(-c2ccc(S(N)(=O)=O)cc2)c2nc3ccccc3nc12,9.2µM*,9.4%,-13.4,?,-14.2%,7.31µM*
CCn1cnc2cc(NCc3ccncc3)ccc21,-6.0%,.,-2.5,i,3.2%,14.6µM*
Cc1ccc(/C=C2/SC(=S)N(CCCC(=O)Nc3ccc(O)cc3)C2=O)cc1,?,7.5%,-62.3*,?,2.51µM*,?
Cc1ccc(CN2C[C@@H](Sc3nc(C)cc(C)n3)C[C@H]2C(=O)N2CCN(c3ccccc3F)CC2)cc1,.,-0.2%,.,i,.,.
Cc1nc(-c2ccc(S(=O)(=O)Nc3cc(Cl)ccc3C)cc2)co1,.,?,.,i,-20.8%,.
NCCNC[C@@H]1COC2(CCCCCCCCCCC2)O1,?,-0.2%,-68.3*,i,0.0%,?
COc1cccc(Oc2ccc(C(F)(F)F)cc2N)c1,10.1%,4.9%,-69.5*,i,54.3%,7.8%
Oc1ccc(Cl)c2cccnc12,20.6µM*,5.7%,-29.8,?,12.6µM*!,?
CCC(=O)N1CCc2cc(S(=O)(=O)NC(C(=O)NCc3ccc(OC)cc3)C(C)C)ccc21 (centres undefined),.,-1.0%,.,i,-7.0%,.
Cc1ccc(S(=O)(=O)Cc2cc(F)c([N+](=O)[O-])cc2[N+](=O)[O-])cc1,?,-1.0%,-92.4*,?,?,?
CC(C)C(=O)OCc1cc(=O)n2nc(C3CC3)sc2n1,.,-0.4%,.,i,15.4%,.
COCCN(CC1CCCN(C2Cc3ccccc3C2)C1)C(=O)c1ccc(C(C)=O)cc1 (centres undefined),0.316µM*,1.3%,-16.6,i,-5.9%,?
Cc1noc(NS(=O)(=O)c2ccc(NC(=O)CC(C)C)cc2)c1C,1.9%,0.3%,-14.2,i,-8.6%,3.0%
COc1ccc(C(=O)OCC(=O)Nc2c(C)n(C)n(-c3ccccc3)c2=O)cc1OC,-10.3%,1.1%,11.3,i,6.7%,-7.9%
CC(C)NC(=O)c1sc2nc(-c3cccs3)cc(-c3cccs3)c2c1N,?,-4.8%,-18.5,i,-9.1%,3.66µM*
COc1ccc(NC(=O)c2cccs2)cc1,-6.0%,0.8%,-0.9,i,25.6%,-0.3%
COc1ccc(Cc2c(Cl)ncnc2Cl)cc1,?,-3.0%,-111.5*,i,-17.0%,?
COc1ccc(/C=C/C(=O)NCc2ccccn2)cc1OC,-3.1%,-3.3%,-72.8*,i,1.8%,-12.6%
COC(=O)COc1cc(OCC(=O)OC)c2c(C)c(Cl)c(=O)oc2c1,1.0%,2.1%,-83.5*,i,3.5%,1.3%
CCN(C(=O)c1cc2c(=O)n3cccc(C)c3nc2n1CCCOC)C1CCCCC1,29.1µM*,-1.4%,-6.7,i,-21.5%,18.4µM*
COc1cc(F)c(C(C)C)cc1-c1ccc(C(F)(F)F)cc1CN1C(=O)O[C@H](c2cc(C(F)(F)F)cc(C(F)(F)F)c2)[C@@H]1C,.,.,.,.,-8.7%,.
CCC(=O)Nc1nn(C)c2nc3c(C)cccc3cc12,20.6µM*,-1.0%,0.1,i,0.2%,6.51µM*
